Measured values published in the supplement of paper PMC9135407.
Values joined by “and” are separate entries in the source; they are usually repeats but may differ in a detail not shown here. Equal values may be shown once. Where a name gives a salt, the structure may show the parent alone. Out of some 5,800 compounds screened, about 620 (11%) showed activity. The sample holds actives, similar compounds and a random draw of the others, so the mix is not that of the screen. A number with no mark means an inactive call.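 Rule for the calls: active = score above a cut-off or among the top three wells of a plate; in these data no inactive exceeds 0.85.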

System: primary human hepatic stellate cells (donor 1)
Assay: scaled lipid accumulation score (0 = DMSO-like, 1 = nortriptyline-like); higher = stronger HSC inactivation (lipid re-accumulation), active = hit call of the paper
Details: 48 h
Experimental: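 Primary lipid accumulation screen in primary human hepatic stellate cell myofibroblasts (donor 1, passage 8) in 384-well plates. 100 nL of library compound was pin-transferred into 30 µL medium in duplicate, and cells were treated for 48 h. The 'Scaled' score combines distance from plate baseline, toxicity and reproducibility penalties, and is normalised to nortriptyline (positive) and DMSO (negative) controls on each plate. A hit is defined as scaled >0.85 or among the top 3 wells per plate.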

[1] = library stock concentration: 10 mM
[2] = library stock concentration: 3.33 mM
[3] = library stock concentration: 1 mM
[4] = library stock concentration: 80 uM
[5] = library stock concentration: 400 uM
[6] = library stock concentration: 2 mM

Question: With `CC(C)[C@@H]1NC(=O)[C@H](Cc2ccccc2)NC(=O)[C@@H](CC(=O)O)NC(=O)CNC(=O)[C@H](CCCN=C(N)N)NC1=O` [Cyclo [Arg-Gly-Asp-D-Phe-Val]] as the compound, how does the “scaled lipid accumulation score” value (library stock concentration: 8.7 mM) read?
Answer: The value was at most -0.003.

Question: How did the “scaled lipid accumulation score” value [1] turn out when `CN[C@H]1CC[C@@H](c2ccc(Cl)c(Cl)c2)c2ccccc21` [Sertraline] [listing 1 of 2 here] was run?
Answer: The value was 0.147 and 0.63.

Question: `CN[C@H]1CC[C@@H](c2ccc(Cl)c(Cl)c2)c2ccccc21` [Sertraline hydrochloride] was tested. Which “scaled lipid accumulation score” value (library stock concentration: 5.8 mM) did it give?
Answer: The value was 0.777.

Question: And the “scaled lipid accumulation score” value [1]?
Answer: The value was ≤ -0.055 and 0.281 and 0.318.

Question: For `CN[C@H]1CC[C@@H](c2ccc(Cl)c(Cl)c2)c2ccccc21` [Sertraline] [listing 2 of 2 here], which “scaled lipid accumulation score” value is on record?
Answer: Its value is 1.23 (active).

Question: `CN[C@H]1CC[C@@H](c2ccc(Cl)c(Cl)c2)c2ccccc21` [Sertraline HCl] was tested. Which “scaled lipid accumulation score” value [2] did it give?
Answer: The value was 0.103.

Question: What about the “scaled lipid accumulation score” value [1] of the same compound?
Answer: The value was 0.033.

Question: With `CC(C)[C@H](NC(=O)CNC(=O)OC(C)(C)C)C(=O)N[C@H](C=O)C(C)C` as the compound, how does the “scaled lipid accumulation score” value (library stock concentration: 14 mM) read?
Answer: Its value is 0.022.

Question: `COC(=O)[C@H]1[C@H]2C[C@@H]3c4[nH]c5cc(OC)ccc5c4CCN3C[C@H]2C[C@@H](OC(=O)c2cc(OC)c(OC)c(OC)c2)[C@@H]1OC` [Reserpine] [listing 1 of 3 here] was tested. Which “scaled lipid accumulation score” value [1] did it give?
Answer: The value was 1.18 (active).

Question: Which “scaled lipid accumulation score” value does the source give for `COC(=O)[C@H]1[C@H]2C[C@@H]3c4[nH]c5cc(OC)ccc5c4CCN3C[C@H]2C[C@@H](OC(=O)c2cc(OC)c(OC)c(OC)c2)[C@@H]1OC` [Reserpine] [listing 2 of 3 here] here?
Answer: The value was at most 0.

Question: And the “scaled lipid accumulation score” value [1]?
Answer: The value was 0.574 and 0.771.

Question: With `CCOC(=O)Oc1c(OC)cc(C(=O)O[C@@H]2C[C@@H]3CN4CCc5c([nH]c6cc(OC)ccc56)[C@H]4C[C@@H]3[C@H](C(=O)OC)[C@H]2OC)cc1OC` [Syrosingopine] as the compound, how does the “scaled lipid accumulation score” value read?
Answer: The value was 0.248.

Question: Which “scaled lipid accumulation score” value [1] does the source give for `COC(=O)[C@H]1[C@H]2C[C@@H]3c4[nH]c5cc(OC)ccc5c4CCN3C[C@H]2C[C@@H](OC(=O)c2cc(OC)c(OC)c(OC)c2)[C@@H]1OC` [Reserpine] [listing 3 of 3 here] here?
Answer: The value was 0.944 (active).

Question: How did the “scaled lipid accumulation score” value turn out when `COc1ccc2c3c([nH]c2c1)[C@H]1C[C@H]2[C@H](C[C@@H](O)[C@H](OC)[C@H]2C(=O)O)CN1CC3` [Reserpinic acid hydrochloride] was run?
Answer: The value was at most 0.

Question: Which “scaled lipid accumulation score” value does the source give for `COC(=O)[C@H]1[C@H]2C[C@@H]3c4[nH]c5cc(OC)ccc5c4CCN3C[C@H]2C[C@@H](OC(=O)/C=C/c2cc(OC)c(OC)c(OC)c2)[C@@H]1OC` [Rescinnamin] here?
Answer: The value was 0.478.

Question: With `CC1/C=C/C=C/C=C/C=C/C=C/C=C/C=C/C(OC2O[C@H](C)[C@@H](O)[C@H](N)[C@@H]2O)CC(O)C(C(=O)O)C(O)CC(=O)CC(O)CC(O)CC(O)CC(=O)CCCC(=O)CC(=O)OC1C(C)CC(C)C(O)CC(=O)c1ccc(N)cc1` (stereo partly specified) as the compound, how does the “scaled lipid accumulation score” value [1] read?
Answer: Its value is at most 0.

Question: `CCN(CC)CC1CCCCN1CC(=O)N1c2ccccc2C(=O)Nc2cccnc21` (stereo unspecified) was tested. Which “scaled lipid accumulation score” value [1] did it give?
Answer: The value was ≤ 0 and ≤ -0.006.

Question: With `CCCCC/C=C\CC1OC1C/C=C\C/C=C\CCCC(=O)O` (stereo unspecified) as the compound, how does the “scaled lipid accumulation score” value (library stock concentration: 100 uM) read?
Answer: Its value is at most -0.021.

Question: `O=C(O)CCC/C=C\C[C@@H]1[C@@H](/C=C/[C@@H](O)COc2ccccc2)[C@H](O)C[C@@H]1O` [16-phenoxy tetranor Prostaglandin F2.alpha.] was tested. Which “scaled lipid accumulation score” value [3] did it give?
Answer: The value was at most 0.

Question: What does the source list for `CCN1CCN(c2ccc(Nc3cc(N(C)C(=O)Nc4c(Cl)c(OC)cc(OC)c4Cl)ncn3)cc2)CC1`?
Answer: scaled lipid accumulation score [4]: ≤ -0.009; scaled lipid accumulation score [5]: ≤ -0.009; scaled lipid accumulation score [6]: 0.01; scaled lipid accumulation score [1]: 0.291

Question: What does the source list for `CCC[C@H](Nc1nc(-c2ccc(NC(=O)NCC)c(OC)c2)ncc1C)c1cccnc1` [CYT997 (Lexibulin)]?
Answer: scaled lipid accumulation score [2]: 0.682; scaled lipid accumulation score [1]: 0.758

Question: What does the source list for `COc1ccc(-c2cc3nccn3c(Nc3ncccc3C(N)=O)n2)cc1OC`?
Answer: scaled lipid accumulation score [4]: 0.088; scaled lipid accumulation score [5]: ≤ -0.009; scaled lipid accumulation score [6]: 0.133; scaled lipid accumulation score [1]: 0.349

Question: `C[N+](C)(C)CCO.[Cl-]` [Choline chloride] was tested. Which “scaled lipid accumulation score” value [1] did it give?
Answer: Its value is at most -0.027.

Question: What about the “scaled lipid accumulation score” value (library stock concentration: 14.3 mM) of the same compound?
Answer: The value was at most 0.

Question: Which results are given for `C[N+](C)(C)CCO.[Cl-]` [Choline Chloride]?
Answer: scaled lipid accumulation score [2]: ≤ 0; scaled lipid accumulation score [1]: 0.043

Question: For `N#CC(=Cc1ccc2[nH]ccc2c1)C(N)=C(C#N)C#N`, which “scaled lipid accumulation score” value (library stock concentration: 19.3 mM) is on record?
Answer: The value was 0.606.

Question: How did the “scaled lipid accumulation score” value [2] turn out when `COc1ccc(C2=NC(c3ccc(Cl)cc3)C(c3ccc(Cl)cc3)N2C(=O)N2CCNC(=O)C2)c(OC(C)C)c1` (stereo unspecified) [Nutlin-3b] was run?
Answer: The value was at most -0.009.

Question: What about the “scaled lipid accumulation score” value [1] of the same compound?
Answer: The value was at most 0.

Question: For `COc1ccc(C2=N[C@@H](c3ccc(Cl)cc3)[C@@H](c3ccc(Cl)cc3)N2C(=O)N2CCNC(=O)C2)c(OC(C)C)c1`, which “scaled lipid accumulation score” value [3] is on record?
Answer: The value was at most 0.

Question: How did the “scaled lipid accumulation score” value [2] turn out when `COc1ccc(C2=NC(c3ccc(Cl)cc3)C(c3ccc(Cl)cc3)N2C(=O)N2CCNC(=O)C2)c(OC(C)C)c1` (stereo unspecified) [Nutlin-3a] was run?
Answer: Its value is 0.207.

Question: How did the “scaled lipid accumulation score” value [1] turn out when `COc1ccc(C2=N[C@@H](c3ccc(Cl)cc3)[C@H](c3ccc(Cl)cc3)N2C(=O)N2CCNC(=O)C2)c(OC(C)C)c1` [Nutlin-3a] was run?
Answer: Its value is 0.954 (active).

Question: `COc1ccc(C2=N[C@@H](c3ccc(Cl)cc3)[C@@H](c3ccc(Cl)cc3)N2C(=O)N2CCNC(=O)C2)c(OC(C)C)c1` [Nutlin-3] was tested. Which “scaled lipid accumulation score” value [2] did it give?
Answer: The value was 0.168.

Question: And the “scaled lipid accumulation score” value [1]?
Answer: Its value is 0.829.
